The text below walks through data of the antibiotic and cytotoxicity screens of Wong et al. (2023).

Each structure is given as a SMILES string. In all, about 39,000 compounds went through this assay and about 1,500 (3.8%) were called active. The sample as a whole holds a higher share of actives than the screen did.

This experiment deals with HSkMC (human skeletal muscle cells). The experiment in a line: cytotoxicity call (relative viability < 0.9). The following applies: 10 µM.
As for `COc1ccc(NC(=O)N(C)C[C@H]2OCCCC[C@@H](C)Oc3ccc(NC(=O)Nc4cccc5ccccc45)cc3C(=O)N([C@H](C)CO)C[C@@H]2C)cc1`, the cytotoxicity call is “inactive”.

Take `COc1ccc(S(=O)(=O)N(C)C[C@@H]2Oc3ccc(NC(=O)c4ccncc4)cc3C(=O)N([C@@H](C)CO)C[C@H]2C)cc1`: the cytotoxicity call was “inactive”.

`C[C@@H]1CN([C@H](C)CO)C(=O)c2cccc(NC(=O)Nc3ccc(C(F)(F)F)cc3)c2O[C@@H]1CN(C)Cc1ccc(C(F)(F)F)cc1`: the cytotoxicity call is “active”.

For `C[C@H]1CN([C@@H](C)CO)C(=O)c2cc(NS(=O)(=O)c3ccccc3)ccc2O[C@@H]1CN(C)S(=O)(=O)c1ccc(F)cc1`, the cytotoxicity call is “inactive”.

`CC(C)N1CC[C@@H](CN(C)Cc2ccc(Cl)cc2)Oc2c(NC(=O)c3ccncc3)cccc2C1=O`: the cytotoxicity call was “inactive”.

`C[C@@H]1CCCCO[C@H](CN(C)Cc2ccccc2)[C@@H](C)CN([C@H](C)CO)C(=O)c2cc(NC(=O)Nc3ccc(C(F)(F)F)cc3)ccc2O1`: the cytotoxicity call was “active”.

Turning to `COc1cc2c(N3CCN(C(=O)Nc4ccc(OC(C)C)cc4)CC3)ncnc2cc1OCCCN1CCCCC1`, the cytotoxicity call was “inactive”.

With `Cc1ccc2cccc(OCCOc3ccccc3C(C)C)c2n1`, the cytotoxicity call is “inactive”.

For `C=CCC[C@@H](Cc1ccc(F)cc1)C(=O)O[C@@H](CNC(=O)[C@@H](CC=C)CC(=O)N(CCO)Cc1ccccc1)c1ccccc1`, the cytotoxicity call is “active”.

`C[C@@H]1CN([C@H](C)CO)C(=O)c2cc(C#CCN(C)C)cnc2O[C@@H]1CN(C)C(=O)c1ccc2c(c1)OCO2`: the cytotoxicity call is “inactive”.

For the compound `CON=C(C(=O)NC1C(=O)N2C(C(=O)OCOC(=O)C(C)(C)C)=C(C=Cc3scnc3C)CSC12)c1csc(N)n1` (centres undefined), the cytotoxicity call is “inactive”.

With `C[C@H]1CN([C@@H](C)CO)C(=O)c2cc(NC(=O)CCCCCC(=O)Nc3ccccc3N)ccc2O[C@H]1CN(C)Cc1ccc(-c2ccccc2)cc1`, the cytotoxicity call is “inactive”.

As for `C[C@H](CO)N1C[C@H](C)[C@H](CN(C)Cc2ccc(Cl)c(Cl)c2)Oc2ccc(NC(=O)Nc3ccc(C(F)(F)F)cc3)cc2C1=O`, the cytotoxicity call was “active”.

Turning to `Cc1ccc(S(=O)(=O)Nc2ccc3c(c2)C(=O)N([C@H](C)CO)C[C@H](C)[C@@H](CN(C)C(=O)CCC(F)(F)F)OCCCC[C@H](C)O3)cc1`, the cytotoxicity call was “inactive”.

Consider `Cc1cc(C(=O)Nc2cccc3c2O[C@H](CN(C)S(=O)(=O)c2ccc(F)cc2)[C@H](C)CN([C@H](C)CO)C3=O)n(C)n1`, for which the cytotoxicity call was “inactive”.

In the case of `C[C@H](CO)N1C[C@H](C)[C@H](CN(C)C(=O)Nc2ccc(F)cc2)Oc2c(NC(=O)Nc3ccc(C(F)(F)F)cc3)cccc2C1=O`, the cytotoxicity call was “active”.

In the case of `C[C@@H]1CCCCO[C@@H](CN(C)C(=O)Nc2ccc(C(F)(F)F)cc2)[C@@H](C)CN([C@H](C)CO)C(=O)c2cc(NC(=O)c3ccccc3)ccc2O1`, the cytotoxicity call is “inactive”.

Take `C[C@@H]1CN([C@@H](C)CO)C(=O)Cc2cc(NC(=O)Nc3cccc4ccccc34)ccc2O[C@H]1CN(C)C(=O)Nc1ccc(C(F)(F)F)cc1`: the cytotoxicity call was “inactive”.

In the case of `C[C@H]1CN([C@@H](C)CO)C(=O)Cc2cc(NC(=O)Nc3cccc4ccccc34)ccc2O[C@@H]1CN(C)Cc1ccc(C(F)(F)F)cc1`, the cytotoxicity call is “inactive”.

In the case of `COc1ccc(NC(=O)Nc2ccc3c(c2)C(=O)N([C@@H](C)CO)C[C@@H](C)[C@H](CN(C)C(=O)Nc2c(C)noc2C)OCCCC[C@H](C)O3)cc1`, the cytotoxicity call was “inactive”.

With `C=CC[C@@H](CC(=O)N[C@@H](CO)Cc1ccccc1)C(=O)N[C@@H](C)COC(=O)[C@@H](CC=C)CC(=O)OC(C)(C)C`, the cytotoxicity call is “inactive”.

`CCn1nnc2c(=S)nc[nH]c21`: the cytotoxicity call was “inactive”.

In the case of `Cc1noc(C)c1NC(=O)Nc1cccc2c1O[C@H](CN(C)S(C)(=O)=O)[C@@H](C)CN([C@H](C)CO)C2=O`, the cytotoxicity call is “inactive”.

On to `COc1ccc2c3c(n(c2c1)C)[C@H](CO)N(C[C@]13CN(C1)C(=O)CN(C)C)C(=O)CN(C)C`, for which the cytotoxicity call was “inactive”.

Regarding `C[C@@H]1CN([C@H](C)CO)C(=O)Cc2cc(NS(=O)(=O)c3ccc(Cl)cc3)ccc2O[C@@H]1CN(C)Cc1ccc(Oc2ccccc2)cc1`, the cytotoxicity call was “active”.

In the case of `OS(=O)(=O)c1ccc(cc1)/C/1=C\2/N/C(=C(\C3=N/C(=C(/c4ccc(cc4)S(=O)(=O)O)c4ccc([nH]4)/C(=C\4/C=CC1=N4)c1ccc(cc1)S(=O)(=O)O)C=C3)c1ccc(cc1)S(=O)(=O)O)C=C2`, the cytotoxicity call is “inactive”.

As to `Cc1ccc(S(=O)(=O)N[C@@H]2CC[C@H](CC(=O)NCc3ccc(Cl)c(Cl)c3)O[C@H]2CO)cc1`, the cytotoxicity call was “inactive”.

Consider `C[C@@H]1CN([C@@H](C)CO)C(=O)Cc2cc(NC(=O)Nc3ccc(C(F)(F)F)cc3)ccc2O[C@H]1CN(C)Cc1ccc(-c2ccccc2)cc1`, for which the cytotoxicity call was “active”.

Regarding `Cc1cc(C)c(/N=c2\scc(C)n2Cc2ccccc2)c(C)c1`, the cytotoxicity call is “inactive”.

For the compound `C[C@@H]1CN([C@@H](C)CO)C(=O)c2cccc(NC(=O)Nc3ccc(C(F)(F)F)cc3)c2O[C@@H]1CN(C)Cc1ccc(C(F)(F)F)cc1`, the cytotoxicity call is “active”.

For `CO[C@@H]1CN(C)C(=O)c2ccc(NS(=O)(=O)c3cn(C)cn3)cc2OC[C@H](C)N(CCC(F)(F)F)C[C@H]1C`, the cytotoxicity call is “inactive”.

For the compound `Cc1ccc(S(=O)(=O)Nc2ccc3c(c2)C(=O)N([C@@H](C)CO)C[C@@H](C)[C@@H](CN(C)C(=O)Nc2ccc(C(F)(F)F)cc2)O3)cc1`, the cytotoxicity call is “inactive”.

For `Cc1ccc(S(=O)(=O)N(C)C[C@H]2Oc3ccc(NC(=O)C4CC4)cc3C(=O)N([C@H](C)CO)C[C@@H]2C)cc1`, the cytotoxicity call is “inactive”.

Take `CC(C)NC(=O)Nc1cccc2c1O[C@@H](CN(C)Cc1ccc3c(c1)OCO3)[C@@H](C)CN([C@H](C)CO)C2=O`: the cytotoxicity call was “inactive”.

As to `COc1ccc2c3c([nH]c2c1)[C@H](CO)N(CC1CCCC1)C[C@]13CCN(CC1)C(=O)Nc1cccc(c1)F`, the cytotoxicity call is “inactive”.

As for `C[C@H](CO)N1C[C@H](C)[C@H](CN(C)C(=O)Nc2cccc3ccccc23)Oc2ccc(NS(=O)(=O)c3ccc(F)cc3)cc2C1=O`, the cytotoxicity call was “inactive”.

For the compound `COc1ccc(CN(C)C[C@@H]2OCCCC[C@H](C)Oc3ccc(NS(=O)(=O)c4ccc(F)cc4)cc3C(=O)N([C@@H](C)CO)C[C@@H]2C)cc1`, the cytotoxicity call is “inactive”.

With `CCCCCCCCCCCCCCCC(=O)OCC(NC(=O)C(Cl)Cl)C(O)c1ccc([N+](=O)[O-])cc1` (centres undefined), the cytotoxicity call is “inactive”.

As to `COCC(=O)N1CC(C)(C)c2cc(-c3csc(NC(=O)c4ccc(F)c(OC(F)(F)F)c4)n3)ccc21`, the cytotoxicity call is “inactive”.

`C[C@@H]1CN([C@H](C)CO)C(=O)c2cc(NC(=O)Nc3ccccc3)ccc2O[C@@H]1CN(C)Cc1ccc(Oc2ccccc2)cc1`: the cytotoxicity call was “active”.

Consider `O=C1O[C@H](c2ccccc2)[C@H](c2ccccc2)N2[C@H]1[C@@H](C(=O)O)[C@]1(C(=O)Nc3ccc(C#CC4=CCCCC4)cc31)[C@H]2c1ccccc1OCCO`, for which the cytotoxicity call is “inactive”.

Turning to `CC(C)NC(=O)N(C)C[C@H]1Oc2cc(-c3ccccc3F)ccc2S(=O)(=O)N([C@@H](C)CO)C[C@H]1C`, the cytotoxicity call was “inactive”.

As to `Cc1ccc(S(=O)(=O)N(C)C[C@@H]2Oc3ccc(NC(=O)Nc4ccc(C(F)(F)F)cc4)cc3C(=O)N([C@@H](C)CO)C[C@@H]2C)cc1`, the cytotoxicity call is “inactive”.

`CC(C)(C)C(=O)Nc1ccccc1F`: the cytotoxicity call is “inactive”.

In the case of `COCC#Cc1cnc2c(c1)C(=O)N([C@@H](C)CO)C[C@H](C)[C@@H](CN(C)C(=O)CN1CCOCC1)O2`, the cytotoxicity call was “inactive”.

With `CC(=O)N[C@@H](Cc1ccccc1)C(=O)NN`, the cytotoxicity call was “inactive”.

Regarding `C[C@H](CO)N1C[C@H](C)[C@H](CN(C)Cc2ccc(Cl)c(Cl)c2)Oc2ccc(NC(=O)Nc3ccc(F)cc3)cc2C1=O`, the cytotoxicity call is “active”.

On to `C[C@@H]1CCCCO[C@H](CN(C)C(=O)Nc2ccc(F)cc2)[C@@H](C)CN([C@H](C)CO)C(=O)c2cc(NC(=O)Nc3cccc4ccccc34)ccc2O1`, for which the cytotoxicity call is “inactive”.

Consider `N=C(C[n+]1ccccc1)NO`, for which the cytotoxicity call is “inactive”.

Regarding `COC1C(C(=O)O)OC(C)C(O)C1O.COC1OC(C(=O)O)C(O)C(O)C1O` (centres undefined) [ALGINIC ACID [Mol Wt ~200,000; monomers shown] ], the cytotoxicity call is “inactive”.

As for `CCCCCCCc1c(C)c(O)cc2c1[nH]c1ccccc12`, the cytotoxicity call is “inactive”.

`C[C@H](CO)N1C[C@H](C)[C@@H](CN(C)Cc2ccc(-c3ccccc3)cc2)Oc2ccc(NC(=O)Nc3ccc(C(F)(F)F)cc3)cc2C1=O`: the cytotoxicity call is “active”.

In the case of `C[C@H]1CN([C@@H](C)CO)C(=O)c2cc(NC(=O)Nc3ccc(F)cc3)ccc2O[C@@H]1CN(C)Cc1ccc(C(F)(F)F)cc1`, the cytotoxicity call was “inactive”.

Turning to `COCC#Cc1cnc2c(c1)C(=O)N([C@@H](C)CO)C[C@@H](C)[C@@H](CN(C)S(=O)(=O)c1ccccc1)O2`, the cytotoxicity call is “inactive”.

For `C[C@H](CCC(=O)NCC(=O)NCCS(=O)(=O)O)[C@H]1CC[C@H]2[C@@H]3[C@H](O)C[C@@H]4C[C@H](O)CC[C@]4(C)[C@H]3C[C@H](O)[C@]12C`, the cytotoxicity call was “inactive”.

Consider `CC(C)NC(=O)Nc1ccc2c(c1)CC(=O)N([C@H](C)CO)C[C@@H](C)[C@H](CN(C)S(=O)(=O)c1ccc(Cl)cc1)O2`, for which the cytotoxicity call was “inactive”.

As to `CN(C)C1CCN(C(=O)c2cnc(-c3noc4cc(-c5cccc(C(F)(F)F)c5)ccc34)s2)CC1`, the cytotoxicity call was “active”.

For `C[C@H](CO)N1C[C@H](C)[C@H](CN(C)Cc2ccc(C(=O)Nc3ccccc3N)cc2)OCCCC[C@H](C)Oc2ccc(NC(=O)C3CCCCC3)cc2C1=O`, the cytotoxicity call was “inactive”.

In the case of `C[C@H](CO)N1C[C@H](C)[C@H](CN(C)S(C)(=O)=O)Oc2ccc(NC(=O)Nc3ccc(C(F)(F)F)cc3)cc2CC1=O`, the cytotoxicity call was “inactive”.

With `O=C(C[C@@H]1C[C@@H]2c3cc(NS(=O)(=O)c4ccc(F)cc4)ccc3O[C@@H]2[C@H](CO)O1)NCc1ccc(Oc2ccccc2)cc1`, the cytotoxicity call was “inactive”.

For the compound `C[C@@H]1CN([C@@H](C)CO)C(=O)c2cc(NC(=O)NC3CCCCC3)ccc2O[C@@H](C)CCCCO[C@H]1CN(C)Cc1ccc(Cl)c(Cl)c1`, the cytotoxicity call was “inactive”.

With `CO[C@H](CN(C)S(=O)(=O)c1cccc(Cl)c1)[C@@H](C)CN([C@H](C)CO)S(=O)(=O)c1ccc(Cl)cc1`, the cytotoxicity call was “inactive”.

For the compound `O=C(c1ccc(Cl)cc1)c1coc2c1cc(O)c1ccccc12`, the cytotoxicity call was “active”.

As to `CCCNC(=O)c1cc2c(c(-c3cccc(-c4cc5ccccc5o4)c3)n1)[C@H](CCO)N(C(=O)NC(C)C)C2`, the cytotoxicity call is “inactive”.
